# Reference: PubChem BioAssay (NCATS)
# Records with an inconclusive call do not appear. Calls of active or inactive are those of the source. Calls follow the shape of the dose curve; as a rule, active = well fitted inhibition curve with a large enough effect; inconclusive = small, poorly fitted or top-dose-only effect; inactive = flat fitted curve, though single readings scatter.
# Biological target: Phospholipid hydroperoxide glutathione peroxidase GPX4 (Homo sapiens) (UniProt P36969)
# Assay: Primary qHTS Assay for Inhibitors of Recombinant Selenoprotein Glutathione Peroxidase 4 (GPX4) (AID 1845192); also: nearly all actives have a fitted effect of over 65% in size
# Conditions: recombinant GPX4, GR-coupled NADPH fluorescence, 15 min; series mostly up to 50 µM; activity change, negative = inhibition: at the top concentration
# How it was run: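 Steps: GPX4 plus compound, 30 min RT; add GR/GSH/NADPH master mix; start with cumene hydroperoxide; read 340/450 nm fluorescence at 0 and 15 min. Finals were 200 nM GPX4, 1 mM GSH, 0.5 mM CHP, 0.5 mM NADPH, 100 nM GR.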
# % is scaled to controls: 0 for no effect and ±100 for the full control effect.
# Sequence of Phospholipid hydroperoxide glutathione peroxidase GPX4 (Homo sapiens) (P36969 whole entry, looked up): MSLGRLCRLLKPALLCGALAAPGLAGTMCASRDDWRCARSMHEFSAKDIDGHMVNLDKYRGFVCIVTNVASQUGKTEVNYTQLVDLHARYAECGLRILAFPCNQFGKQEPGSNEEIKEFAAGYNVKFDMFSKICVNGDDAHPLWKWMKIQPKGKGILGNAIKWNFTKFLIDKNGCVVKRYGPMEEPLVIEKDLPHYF
Structure (SMILES),"activity change, negative = inhibition",outcome
CC(=O)OC1CC(O)C2(C)C(CC(OC(C)=O)C3(C)C2CCC2(C)C(c4ccoc4)C(=O)C4OC423)C1(C)C (centres undefined),-12.6% [at 27.8 µM] (inactive),–
Cc1cn(C[C@H](N)C(=O)O)c(=O)n(Cc2cc(-c3ccccc3)sc2C(=O)O)c1=O,12% (inactive),–
CN1C(=O)c2ccccc2NC(=O)C1Cc1ccccc1 (centres undefined),-11.1% (inactive),–
C=C1[C@@H]2CC[C@@]3(C)[C@H](c4ccoc4)OC(=O)C[C@]13O[C@H]1CC(=O)C(C)(C)[C@H](C(OC(C)=O)C(=O)OC)[C@]12C (some centres undefined),-9.04% [at 27.8 µM] (inactive),–
C[C@]12Cc3cn4c(nc3C=C1CCC1C2CC[C@@]2(C)[C@H]1CC[C@@]2(O)C#N)nc1ccccc14 (some centres undefined),-12.9% (inactive),–
C/C=C(\C)C(=O)O[C@H]1[C@H](OC(C)=O)[C@]2(CO)[C@H](O)[C@H](O)[C@]3(C)C(=CCC4[C@@]5(C)CC[C@H](O[C@@H]6O[C@H](C(=O)O)[C@@H](O)[C@H](O[C@@H]7OC[C@H](O)[C@H](O[C@@H]8OC[C@H](O)[C@H](O)[C@H]8O)[C@H]7O)[C@H]6O[C@@H]6O[C@H](CO)[C@@H](O)[C@H](O)[C@H]6O)C(C)(C)C5CC[C@]43C)[C@@H]2CC1(C)C (some centres undefined),2.03% [at 9.73 µM] (inactive),–
N#CC(OC1OC(COC2OC(CO)C(O)C(O)C2O)C(O)C(O)C1O)c1ccccc1 (centres undefined),-8.58% [at 27.8 µM] (inactive),–
CCc1[nH]c2ccc(OC)cc2c1CCN(C)C,6.92% (inactive),–
C[C@H]1O[C@@H](O[C@H]2C[C@@H](O)[C@]3(CO)C4C(CC[C@]3(O)C2)[C@@]2(O)CC[C@H](C3=CC(=O)OC3)[C@@]2(C)C[C@H]4O)[C@@H](O)[C@@H](O)[C@H]1O (some centres undefined),–,inactive [at 15.3 µM]
O=c1[nH]cc(N(CCCl)CCCl)c(=O)[nH]1,-9.23% [at 100 µM] (inactive),–
CCCN1CCc2cccc3c2[C@H]1Cc1ccc(O)c(O)c1-3,-13.6% (inactive),–
COC(=O)C1(C)CCC(=O)C2(C)c3c(O)cc(C(C)C)cc3C(O)C(OC(C)=O)C12 (centres undefined),-11.1% [at 27.8 µM] (inactive),–
COC(=O)N1CCN(C(=O)Cc2ccc(Cl)c(Cl)c2)[C@@H](CN2CCCC2)C1,7.56% (inactive),–
CN(C(=O)Cc1ccccc1)C(CN1CCCC1)c1ccccc1 (centres undefined),1.95% (inactive),–
CC(C)(C)c1cc(C=C(C#N)C#N)cc(C(C)(C)C)c1O,–,inactive
CN1C(=O)c2ccccc2NC(=O)[C@]12O[C@@H]2c1ccccc1,-12% (inactive),–
O=C(N1CCOCC1)N1CCN(c2ccc(Cl)cc2)CC1,2.06% (inactive),–

Structure (SMILES),"activity change, negative = inhibition",outcome
COC(=O)C12C(=O)C(C)(O)C(=O)C1(C)C(C)=CC1C34CCC(OC3=O)C(C)(CO)C4CCC12C (centres undefined),-5.98% [at 27.8 µM] (inactive),–
CCCN1CC[C@@H]2c3cc(O)ccc3CC[C@@H]21,-11.1% (inactive),–
CCCN1CCc2cc(O)cc3c2[C@H]1Cc1ccc(O)c(O)c1-3,–,inactive
CN1CC[C@@]2(C)c3cc(O)ccc3N(C)C12 (some centres undefined),–,inactive
CCn1cnc2c(Nc3cccc(Cl)c3)nc(N[C@@H]3CCCC[C@@H]3N)nc21,–,inactive
O=[N+]([O-])c1cc(O)c(O)c([N+](=O)[O-])c1,–,inactive
NC(=O)CI,2.61% (inactive),–
COC(=O)[C@@]12C(=O)C(C)C(=O)[C@]1(C)C(C)=C[C@H]1[C@]3(C=O)CC[C@H](OC(C)=O)C(C)(C)[C@H]3CC[C@@]12C (some centres undefined),-18.1% [at 27.8 µM] (inactive),–
OCCCCC#Cc1cncc(OC[C@@H]2CCN2)c1,17.5% (inactive),–
CN(N=O)c1cc(O)ccc1O,2.38% (inactive),–
CC(N)c1cccc(Cl)c1Cl (centres undefined),–,inactive
NCC(O)c1cc(O)c(O)cc1F (centres undefined),2.61% (inactive),–
CCCN1CCC[C@@H](c2cccc(O)c2)C1,–,inactive
c1ccc2cc(CC3=NCCN3)ccc2c1,-0.568% (inactive),–
COc1ccc2[nH]c3c(c2c1)CCNC3,–,inactive
CN(N=O)c1ccc(O)c(O)c1,–,inactive
CN1CCc2cc(O)cc3c2[C@H]1Cc1ccc(O)c(O)c1-3,-4% (inactive),–
